Assay outcomes (PubChem)
An excerpt weighted towards active compounds, which were near 5.7% of everything screened.
GLP1R cytotox – cytotoxicity counter-screen for GLP-1 receptor inverse agonists. 410,000 compounds, 0.13% hits. Potency, µM (top dose mostly 38.3 µM), for inactives: top-dose activity change, negative = inhibition, hits mostly inhibitors. HEK293 cAMP-luciferase reporter cells, luminescence, 24 h. AID 624418;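 note: loss of luciferase light is scored as toxicity; potency is the fitted concentration of half-maximal effect; % is set by controls: 0 for no effect and ±100 for the full control effect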
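Quantitative HTS format, 1536 wells, 200 cells/uL seeded. Compounds: 23 nL, 24 h, 37 °C. Detection: luciferase reagent, luminescence at 12 min RT; decreased signal taken as cytotoxic.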
GLP-1R inv ag – GLP-1 receptor (human) inverse agonism; P43220; HEK293 GLP-1R CRE-luciferase, luminescence, 24 h; GLP-1R form is constitutively active; Potency, µM (top dose mostly 38.3 µM), inactives show at the top dose activity change, negative = inhibition, actives largely listed as inhibitors; 410,000 compounds, 1.6% hits; AID 624417; note: potency is the fitted concentration of half-maximal effect; % is set by controls: 0 for no effect and ±100 for the full control effect; nearly all actives have a fitted effect of over 55% in size
Target sequence (P43220 whole entry, looked up): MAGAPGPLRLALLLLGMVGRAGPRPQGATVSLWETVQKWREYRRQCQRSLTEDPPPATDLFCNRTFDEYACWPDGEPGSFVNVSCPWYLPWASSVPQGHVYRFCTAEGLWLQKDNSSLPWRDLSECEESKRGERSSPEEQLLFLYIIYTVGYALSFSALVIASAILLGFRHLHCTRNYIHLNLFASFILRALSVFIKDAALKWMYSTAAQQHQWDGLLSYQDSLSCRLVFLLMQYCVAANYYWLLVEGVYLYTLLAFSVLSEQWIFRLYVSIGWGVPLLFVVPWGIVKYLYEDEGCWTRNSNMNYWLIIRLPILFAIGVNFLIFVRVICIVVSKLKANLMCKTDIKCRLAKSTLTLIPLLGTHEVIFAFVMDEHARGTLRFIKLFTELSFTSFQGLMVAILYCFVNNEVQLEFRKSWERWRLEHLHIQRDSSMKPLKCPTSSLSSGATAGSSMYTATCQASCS
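Luminescence readout: a drop in cAMP-driven luciferase signal flags inverse agonism at a constitutively active GLP-1R stably expressed in HEK293. Compound exposure lasted 24 hr at 37 deg C, 5% CO2.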
GLP1R ag – activates the human GLP-1 receptor. P43220. HEK293 GLP-1R CRE-luciferase, luminescence, 4-6 h; cells express a hypersensitive GLP-1R form. Potency, µM (titrated, usually from 45.6 µM), for the others: at the highest dose activation, most hits filed as activators. 380,000 compounds, 0.007% hits. AID 624172; note: potency is the fitted concentration of half-maximal effect; % of control where 0% means no effect
DRD3 antagonist – D3 dopamine receptor (human) antagonism | P35462 | D3R cells, DiscoveRx beta-arrestin luminescence, antagonist mode; stronger effect = lower value | max response, negative = inhibition, % | 360,000 compounds, 2.5% hits; in the data active = max response below about -50%; inconclusive = no clear call, values can overlap the other calls; note: % is set by controls: 0 for no effect and ±100 for the full control effect
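Cells plated overnight at 1500 cells/well, then exposed to library compounds with dopamine controls for 90 minutes at 37 degrees C. DiscoveRx reagent added for 30–60 minutes at room temperature; luminescence read, quantitative HTS format.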
ClpP mod – qHTS Assay for Activators of ClpP; purified B. subtilis ClpP, FRET peptide cleavage, 20 min; Potency, µM (titrated, usually from 57.5 µM), for the others: at the top dose activity change, negative = active; 340,000 compounds, 1.9% hits; AID 651965, 2013; active = well fitted falling curve with a large enough effect; inconclusive = small, poorly fitted or top-dose-only effect; inactive = no such curve, though single readings can be large or run the other way; note: potency is the fitted concentration of half-maximal effect; the source files actives as falling curves though it sought activators and does not explain the sign; nearly all actives have a fitted effect of over 65% in size
Target sequence (P80244 whole entry, looked up): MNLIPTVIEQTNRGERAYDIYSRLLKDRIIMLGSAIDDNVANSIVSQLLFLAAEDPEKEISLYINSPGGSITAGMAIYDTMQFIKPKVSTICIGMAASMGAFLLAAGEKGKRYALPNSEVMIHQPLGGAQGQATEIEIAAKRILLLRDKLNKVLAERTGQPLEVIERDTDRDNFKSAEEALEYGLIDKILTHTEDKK
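FRET quenching reversal measured ClpP activation: 10 microg/mL B. subtilis ClpP at pH 8 with the FRET-FV decapeptide, read at 430 nm after 320 nm excitation. The 20-min minus 0-min signal was scaled between DMSO/no-enzyme wells and ADEP (5.8 microM final).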
D3 ag – activates the human D3 dopamine receptor; 410,000 compounds, 0.58% hits; D3R DiscoveRx beta-arrestin cells, luminescence, 90 min; max activation, %; in the data active = max activation above about 30%; note: 0% is about no effect
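Agonist mode: compounds and dopamine controls were applied to plated cells for 90 min at 37 degrees C after an overnight attachment at 1500 cells/well. Luminescent read-out followed 30 - 60 minutes at room temperature with DiscoveRx detection reagent.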
Starred values were filed as active, the others as inactive; ? = inconclusive; · = not tested or not shown; ! = not active in a repeat. Unless noted, calls come from the whole dose curve; as a rule, active = well fitted curve in the direction sought with a large enough effect; inconclusive = small, poorly fitted or top-dose-only effect, or another doubt; inactive = no such curve, though single readings can be large; an effect the other way counts as inactive or inconclusive.

SMILES	GLP1R cytotox	GLP-1R inv ag	GLP1R ag	DRD3 antagonist	ClpP mod	D3 ag
COCCN(C(=O)COC(=O)Cc1coc2cc3c(cc12)CCC3)c1c(N)n(Cc2ccccc2)c(=O)[nH]c1=O	8%	-25%	0%	-4	18µM*	-13
COC(=O)c1ccc(C2SCC(=O)N2Cc2ccccc2)cc1 (stereo not drawn)	-19%	-1%	-1%	3	1%	3
Cc1ccc(-c2c(CN3CCN(c4cccc(C(F)(F)F)c4)CC3)csc2C)cc1	-3%	2%	·	·	-15%	-14
O=C(O)c1ccccc1C(=O)Nc1ccc(Nc2ccc([N+](=O)[O-])cc2[N+](=O)[O-])cc1	-25%	28%	10%	-20	-4%	-3
c1ccc(-c2cc3c(-n4cccc4)ncnc3o2)cc1	3%	8%	-1%	18	28µM*	-1
O=C(CCS(=O)(=O)c1ccccc1)N(Cc1cccnc1)c1nc2c(Cl)cccc2s1	6%	10%	·	·	2%	-2
COc1cc2c(cc1OC)n(CC(=O)c1ccc(F)cc1)c(=O)n1nc(CCn3nc(C)cc3C)nc21	-9%	1%	·	·	-2%	-4
CC1CCN(CC(=O)NNC(=O)c2cccc(Br)c2)CC1	-9%	-12%	10%	-50*	·	-34
COc1cc2oc(=O)cc(CN3CCN(c4ccccc4OC)CC3)c2cc1Cl	-1%	-4%	-4%	-50*	-16%	-1
O=C1c2ccccc2C(c2nnnn2-c2ccc3c(c2)OCCO3)N1Cc1cccc(F)c1 (stereo not drawn)	-4%	2%	2%	14	1%	16
CCCCCCCCNCCS(=O)(=O)NC1CCCCC1	-11%	?	4%	-91*	2%	-37
Cc1cccc(CN2CCc3c([nH]c4ccccc34)C2)c1	-11%	?	16%	-90*	·	-15
COc1ccc(NCc2nc3ccccc3n2CCOc2ccccc2C)cc1	1%	?	·	·	1%	0
C[C@H](O)[C@@H]1CN2CCc3c([nH]c4ccc(-c5ccc6c(c5)OCO6)cc34)[C@@H]2C[C@@H]1N(C)C(=O)NC1CCCCC1	-43%	?	5%	-30	-5%	-3
CSCC[C@H](NC(=O)[C@H](Cc1c[nH]c2ccccc12)NC(=O)CCNC(=O)OC(C)(C)C)C(=O)N[C@@H](CC(=O)O)C(=O)N[C@@H](Cc1ccccc1)C(N)=O	·	·	·	·	·	-27
CCC(C)(C)N1CC(=O)N(Cc2ccccc2)C(c2ccc(OC)cc2)C1=O (stereo not drawn)	-4%	2%	15%	-52*	-3%	1
Cc1cc(=O)oc2cc(OCc3ccc(S(=O)(=O)N4CCOCC4)cc3)ccc12	9%	0%	10%	-14	3.2µM*	-2
COc1ccc(S(=O)(=O)NCCc2sc(-c3ccccc3)nc2C)cc1F	2%	-22%	26%	·	4%	1
CC1C(=O)N(Cc2cn(Cc3ccco3)nn2)CCS(=O)(=O)N1Cc1ccc(-c2ccc(F)cc2Cl)cc1 (stereo not drawn)	-12%	?	1%	-13	0%	5
COc1cc(NC(=O)CCN2CCN(CCO)CC2)cc(OC)c1	-9%	2%	12%	-6	0%	-1
Cc1cccc(N2C(=O)CSC23C(=O)N(CC(=O)NCc2ccccc2Cl)c2ccccc23)c1 (stereo not drawn)	2%	10µM*	2%	·	-8%	-16
O=C(CCN1C(=O)c2cccc3cccc(c23)C1=O)N1CCOCC1	21%	12%	1%	1	·	-4
COc1ccccc1CNC(=O)CSc1nc2nc(C)c(Cc3ccccc3Cl)c(C)n2n1	7%	-7%	·	·	?	2
O=S(=O)(NCCc1ccccc1)c1ccc(N2CCCCS2(=O)=O)cc1	4%	-14%	·	·	-9%	2
COc1cccc(C(C#N)N2CCCCC2)c1O (stereo not drawn)	-5%	2%	-13%	-74*	-4%	5
SMILES	GLP1R cytotox	GLP-1R inv ag	GLP1R ag	DRD3 antagonist	ClpP mod	D3 ag
CC(=O)NN1C(=O)/C(=C\c2ccccc2)SC1=S	-1%	15%	-8%	-5	2%	-4
CCc1nc(SCC(=O)N2CCc3cc(OC)c(OC)cc3C2)c(C#N)cc1C	-6%	1%	18%	-20	32µM*	2
CN(C)C(=O)C#Cc1ccccc1	0%	1%	-3%	5	1%	6
CC(C)CCn1c(SC(C)C#N)nc2ccccc2c1=O (stereo not drawn)	·	·	·	·	-2%	·
O=C(Nc1ccc(F)c(F)c1)c1cnn2c1NC(=C1CC1)C=C2C(F)(F)F	·	·	·	·	-1%	·
COc1ccc(NS(=O)(=O)c2cccc(C(=O)NC3CCC(O)CC3)c2)cc1 (stereo not drawn)	-6%	17%	-11%	11	-1%	6
CC(C)[C@@H]1CC2=C(C(=O)OC(C)(C)O2)[C@H](CCc2ccccc2)O1	24%	?	3%	0	0%	-12
CCOCCCNC(=O)C(NC(=O)C1CCC(C)CC1)C(C)C (stereo not drawn)	7%	11%	·	·	0%	1
CCCOC(=O)c1ccc(Oc2cn[nH]c2-c2ccc(OCC)cc2O)cc1	?	10µM*	-26%	9	0%	2
CCCCCc1nc2sc3c(c2c(=O)n1NC(=O)c1ccc([N+](=O)[O-])cc1)CC(C)(C)OC3	-10%	10µM*	1%	1	·	5
COc1cc(OC)cc(C(=O)Nc2ccc3nc(N4CCC(C)CC4)cc(C)c3c2)c1	-17%	?	-2%	·	?	-3
Cc1ccc(N2CCN(S(=O)(=O)c3nnc(NC(=O)c4cccc(F)c4)s3)CC2)cc1	-11%	?	·	·	0%	-3
FC(F)(F)c1cc(CCN2C(=S)NC[C@@H]2Cc2ccccc2)cc(C(F)(F)F)c1	?	7.9µM*	4%	6	0%	-13
